62 compounds from publication PMC4336329 (PLoS ONE, 2015) can be followed below.

Among all 310,000 compounds or so, about 2,200 (0.71%) showed an effect of 50% or more. The effect is printed as a negative number. This is one part of a sample in which strong results are shown more often than they occur.

For the experiment, the target named is human ether-à-go-go-related gene (hERG) potassium channel (human, UniProt Q12809). Kind of experiment: primary screen, population patch clamp on CHO cells stably expressing hERG; higher = less effect of the substance.
Chain of human ether-à-go-go-related gene (hERG) potassium channel (Q12809 whole entry, looked up): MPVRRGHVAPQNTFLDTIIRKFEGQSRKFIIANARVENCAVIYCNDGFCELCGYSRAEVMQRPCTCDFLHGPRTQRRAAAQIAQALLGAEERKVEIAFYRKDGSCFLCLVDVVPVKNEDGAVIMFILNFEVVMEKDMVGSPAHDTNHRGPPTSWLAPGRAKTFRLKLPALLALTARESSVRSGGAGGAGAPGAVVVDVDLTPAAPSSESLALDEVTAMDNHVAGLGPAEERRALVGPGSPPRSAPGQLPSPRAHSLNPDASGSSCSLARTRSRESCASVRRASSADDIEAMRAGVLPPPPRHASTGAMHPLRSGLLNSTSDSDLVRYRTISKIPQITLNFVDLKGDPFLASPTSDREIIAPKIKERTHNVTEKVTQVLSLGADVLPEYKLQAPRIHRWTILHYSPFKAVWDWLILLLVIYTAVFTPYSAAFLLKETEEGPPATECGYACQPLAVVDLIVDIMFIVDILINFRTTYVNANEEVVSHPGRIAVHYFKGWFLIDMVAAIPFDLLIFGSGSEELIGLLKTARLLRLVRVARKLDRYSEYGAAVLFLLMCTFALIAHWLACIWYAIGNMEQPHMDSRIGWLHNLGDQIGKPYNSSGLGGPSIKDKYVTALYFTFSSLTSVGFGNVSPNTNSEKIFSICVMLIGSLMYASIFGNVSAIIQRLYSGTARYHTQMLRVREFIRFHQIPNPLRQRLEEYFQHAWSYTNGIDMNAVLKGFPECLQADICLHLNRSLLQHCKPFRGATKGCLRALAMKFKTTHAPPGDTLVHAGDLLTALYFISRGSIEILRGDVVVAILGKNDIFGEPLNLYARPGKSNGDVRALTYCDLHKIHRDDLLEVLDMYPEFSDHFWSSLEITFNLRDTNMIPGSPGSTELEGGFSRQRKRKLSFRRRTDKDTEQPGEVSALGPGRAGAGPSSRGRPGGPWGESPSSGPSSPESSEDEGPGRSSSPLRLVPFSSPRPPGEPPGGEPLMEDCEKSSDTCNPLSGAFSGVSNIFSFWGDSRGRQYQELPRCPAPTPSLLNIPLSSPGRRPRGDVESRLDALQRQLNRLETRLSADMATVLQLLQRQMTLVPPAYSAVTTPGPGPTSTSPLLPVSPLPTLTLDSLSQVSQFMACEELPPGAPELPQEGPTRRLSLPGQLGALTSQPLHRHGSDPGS
Take `Cc1ccc2sc(NNC(=O)c3ccc4c(c3)OCCO4)nc2c1C`: the “hERG current change (%, negative = inhibition) at 1uM” value is on record as 8.2%. For `CCCCC(=O)Nc1cccc(NC(=O)CC)c1`, the “hERG current change (%, negative = inhibition) at 1uM” value is recorded as 10.3%. Next, `O=C(N/C(=C\c1ccc([N+](=O)[O-])cc1)C(=O)N1CCCCC1)c1ccccc1`: -73.2%; `Cc1oc(C(C)(C)C)cc1C(=O)Nc1ccc(N2CCOCC2)cc1`: 4.63%.

With `COc1ccc(C(=O)N2CCC(C(=O)Nc3ccc(C)cc3)CC2)cc1`, the “hERG current change (%, negative = inhibition) at 1uM” value is reported as -31.9%. The result for `N#Cc1c2c(c(Nc3ccccc3)n3c1nc1ccccc13)CCC2` reads 10.4%; that for `COCC1CCCN(C(=O)c2ccc3oc(C(C)C)nc3c2)C1` (centres unmarked), 9.33%. Next, `Cc1cccc(-n2ncc3c(NC(C)C)ncnc32)c1`: 12.7%; `O=C(COC(=O)c1ccc[nH]c1=O)Nc1ccc2c(c1)OC(F)(F)O2`: 9.4%. The result for `CCn1cc(Cl)c(C(=O)Nc2nc3ccccc3n2CCN2CCCCC2)n1` reads -51.8%; that for `COC(=O)C1=C(CSCc2ccco2)NC(=O)NC1c1cc(C)ccc1C` (centres unmarked), -8.26%.

Consider `COCCn1ccc2c(OCC(=O)NCCc3ccccc3)cccc2c1=O`, for which the “hERG current change (%, negative = inhibition) at 1uM” value is reported as 0.744%. For the compound `O=C(CCCC(=O)OCC(=O)c1ccc(F)cc1)Nc1cc(C(F)(F)F)ccc1Cl`, the “hERG current change (%, negative = inhibition) at 1uM” value is reported as 12%. Next, `O=C(NC1CCN(Cc2ccccc2)CC1)c1ccc2c(c1)[nH]c(=O)n2Cc1ccc(F)cc1`: 6.14%. The result for `CC1=NN(C(C#N)c2ccccc2C)C(c2ccccc2)C1` (centres unmarked) reads 9.72%; that for `OC(CNCC1(N2CCCCC2)CCCCC1)COc1ccc(Cl)cc1Cl` (centres unmarked), -74.2%; that for `CCN(CC)C(=O)C1CCN(S(=O)(=O)c2ccc(-n3cnnn3)cc2)CC1`, 3.52%.

Regarding `O=C(NO)c1ccc(C(=O)N(C2CCCCC2)C2CCCCC2)cc1`, the “hERG current change (%, negative = inhibition) at 1uM” value was 3.06%.

In the case of `CN(C)S(=O)(=O)c1ccc2nnn(O)c2c1`, the “hERG current change (%, negative = inhibition) at 1uM” value came out at 7.89%. The result for `CN(C)C(=O)CSc1nc2ccccc2n1Cc1ccccc1` reads 4.73%; that for `CCC(=O)Nc1ccc(N2CCN(CC)CC2)c(Cl)c1`, 8.56%.

For `COc1ccc(/C=N/NC(=O)c2ccc(F)cc2)cc1CN1CCc2cc(OC)c(OC)cc2C1C` (centres unmarked), the “hERG current change (%, negative = inhibition) at 1uM” value is reported as -99.1%. The result for `O=C(CCn1c(=O)[nH]c2ccccc2c1=O)NCCCN1CCN(c2cccc(Cl)c2)CC1` reads -30%; that for `O=C1CCCN1CCCNS(=O)(=O)c1ccc(F)c(F)c1`, 13.5%. Consider `COc1ccc(C(=O)Nc2ccnn2C2CCN(CCC(C)c3ccc(C)o3)CC2)cc1` (centres unmarked), for which the “hERG current change (%, negative = inhibition) at 1uM” value is recorded as -18%. The result for `CCOc1ccc(C(=O)N2CCCCCC2)cc1` reads 9.17%; that for `COC(=O)c1[nH]c2ccc(Cl)cc2c1NC(=O)CCN1CCN(C2CCCCC2)CC1`, -69.5%; that for `C=CCNc1nc(C(=O)OCC(=O)Nc2cc(S(C)(=O)=O)ccc2Cl)cs1`, 4.15%. Next, `CCOc1ccccc1N(CC(=O)Nc1ccccc1C(=O)NCc1ccco1)S(C)(=O)=O`: 2.08%; `Cc1ccccc1S(=O)(=O)N(CC(O)CN1CCCCC1)c1ccccc1` (centres unmarked): -71.2%.

For `OCCC1CN(Cc2ccc(-n3cccn3)cc2)CCN1Cc1ccccc1` (centres unmarked), the “hERG current change (%, negative = inhibition) at 1uM” value is on record as -28.5%. As for `CCOc1ccc(N(CC(=O)Nc2ccc(F)c(F)c2)S(=O)(=O)c2c(C)noc2C)cc1`, the “hERG current change (%, negative = inhibition) at 1uM” value is listed as 2.37%. The result for `CCOc1ccc(CSC2=NCCN2)cc1Cl.Cl` reads -4.54%; that for `COc1ccc(CCNC(=O)CCn2c(=O)c3ccccc3n(CC(=O)NCC3CCCO3)c2=O)cc1OC` (centres unmarked), 9.7%.

Turning to `CCOC(=O)c1[nH]c(C)c(C(=O)NCc2ccc(Cl)cc2)c1C`, the “hERG current change (%, negative = inhibition) at 1uM” value is -4.65%.

For `CCOC(=O)C1(CCOc2ccccc2)CCN(Cc2cnc(SC)nc2)CC1`, the “hERG current change (%, negative = inhibition) at 1uM” value is -28.4%. Regarding `O=C(c1ccc2c(c1)OCCO2)N1CCN(c2ccc([N+](=O)[O-])cc2)CC1`, the “hERG current change (%, negative = inhibition) at 1uM” value was 1.16%. The result for `COc1cc(OC)c(C2=NOC(C(=O)N3CCN(C(=O)c4ccco4)CC3)C2)cc1Cl` (centres unmarked) reads -12.8%; that for `O=C(CN1CCC(n2cnc3cc(F)ccc32)CC1)Nc1ccccc1Br`, -23.5%; that for `CCOC(=O)c1cc2c(=O)n3cccc(C)c3nc2n(CCOC)c1=NC(C)=O`, 8.92%. Next, `CC1(C)CC(=O)C2=C(C1)NC(=S)C(C#N)C21CCCCC1` (centres unmarked): 10.1%. For `CN(Cc1nc2ccccc2c(=O)[nH]1)C(=O)c1cccc(S(=O)(=O)N2CCCCCC2)c1`, the “hERG current change (%, negative = inhibition) at 1uM” value came out at 4.23%.

In the case of `CCC(NC(=O)Cc1c(C)c2ccc(OC)c(C)c2oc1=O)C(=O)NC(Cc1ccc(Cl)cc1)C(=O)O` (centres unmarked), the “hERG current change (%, negative = inhibition) at 1uM” value is 0.501%.

For `CC1C(=O)CC(c2ccc([N+](=O)[O-])cc2)NC1c1ccc([N+](=O)[O-])cc1.Cl` (centres unmarked), the “hERG current change (%, negative = inhibition) at 1uM” value is -51%. Next, `Cc1ccc(S(=O)(=O)NCCC(=O)N2CCCCCCC2)cc1`: 22.3%. As to `Cc1ccccc1OCC(O)CN1CCCCC1.Cl` (centres unmarked), the “hERG current change (%, negative = inhibition) at 1uM” value is listed as 16.2%. The result for `N#Cc1ccc(S(=O)(=O)N2CCN(CC(=O)Nc3ccccc3C(=O)NC3CC3)CC2)cc1` reads -67.3%.

`COc1ccc(NC(=O)c2ccc(S(=O)(=O)NCc3cccnc3)cc2)cc1`: the “hERG current change (%, negative = inhibition) at 1uM” value amounted to -13.3%. The result for `Fc1ccc(NCc2ccccc2F)cc1Cl` reads -76.5%. Next, `O=C(NCCN1CCOCC1)c1cc2c(=O)n3ccccc3nc2n1Cc1ccccc1`: 8.53%.

On to `Cc1cccc(NC(=O)CN2C(=O)/C(=C3\SC(=S)N(CC4CCCO4)C3=O)c3ccccc32)c1` (centres unmarked), for which the “hERG current change (%, negative = inhibition) at 1uM” value was found to be 17.1%.

For `CCOC(=O)C1(CCCc2ccccc2)CCN(Cc2cnc(C)s2)CC1`, the “hERG current change (%, negative = inhibition) at 1uM” value amounted to -44.7%. The result for `CCOC(=O)CSc1nc2ccccc2c(=O)n1CC1CCCO1` (centres unmarked) reads 9.44%; that for `CCNC1=C(Cl)C(=O)c2ccccc2C1=O`, 14.3%; that for `COc1ccc(CN(C(=O)COc2ccccc2)c2ccccc2C(=O)O)cc1`, 22%. For the compound `CCCCOC(=O)C[N+](C)(C)CCOC1CC2CCC1(C)C2(C)C.[Br-]` (centres unmarked), the “hERG current change (%, negative = inhibition) at 1uM” value came to -4.93%.

`O=C(NCCCN1CCCC1=O)C1CCN(S(=O)(=O)c2cccc(C(F)(F)F)c2)CC1`: the “hERG current change (%, negative = inhibition) at 1uM” value was determined as 23.6%. Next, `Cc1ccc(NC(=O)CCC(=O)NNC(=O)COc2ccccc2)c(C)c1`: 7.32%; `O=C(O)CSC1=NC(=Nc2cccc(Cl)c2)C2(CCCCC2)N1c1ccccc1`: 19.9%. Next, `O=C(NCc1ccco1)C1CCN(c2ccc(S(=O)(=O)N3CCOCC3)cc2[N+](=O)[O-])CC1`: -51.5%.

Turning to `O=C1CC2(CCN(C(=O)c3ccccc3Br)CC2)Oc2ccccc21`, the “hERG current change (%, negative = inhibition) at 1uM” value is -51.4%. Next, `Cc1ccnc(N2C(=O)OC(C)(C)C2(C)O)c1` (centres unmarked): -0.922%.
